Shown are actives, neighbours in structure and some others; about 6.1% of the full set was active somewhere.
M1 antagonist: antagonists of rat M1 muscarinic receptor; CHO-M1 cells, Fluo-4 calcium, ACh EC80 antagonist mode; hits give low values; B-score at 10 µM; 64,000 compounds, 3.4% hits;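 active = calcium fluorescence response, raw or row-and-column corrected B-score, differing from the plate sample mean either way at a set confidence level, mostly lower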
MMP-13 inhibitor: human MMP13 inhibitors, primary screen, biochemical, FRET peptide cleavage | 65,000 compounds, 0.07% hits | MMP-13 fTHP FRET cleavage, Mca fluorescence | AID 570, 2006 | Collagenase 3 (Homo sapiens), P45452 | inhibition, % at 4 µM;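 active = inhibition above the mean of compound-free control plate wells plus 3 SD, cut at about 14% in these data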;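 note: 0% = DMSO wells and 100% = wells with reference MMP-13 inhibitor after basal subtraction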
M1 ag: M1 muscarinic receptor agonists, primary screen, CHO-M1 cells, Fluo-4 calcium, agonist mode; Fluo-4 calcium fluorescence; hits give high values; B-score at 10 µM; 64,000 compounds, 3% hits; AID 626, 2007;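 active = fluorescence rise, raw or as B-score row- and column-corrected plate score, outside the 99.7% band of its plate's samples, either direction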
Hsp90 block: tumor Hsp90 inhibitors, primary screen, cell lysate, fluorescence polarization, NCI-N417 lysate; Cy3B-geldanamycin FP displacement; inhibition, % at 30 µM; 64,000 compounds, 0.35% hits;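 active = inhibition above 50%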;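 note: 0% = tracer plus lysate wells and 100% = tracer alone without lysate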
Cdc25B block: inhibitors of Cdc25B phosphatase catalytic domain, primary screen, biochemical, OMFP fluorescence; M-phase inducer phosphatase 2 (Homo sapiens), P30305; recombinant Cdc25B, OMFP fluorescence Ex485/Em525; inhibition, %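 (compounds tested at 10 µM final in the well)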; 65,000 compounds, 0.1% hits; AID 368, 2006; in the data active = inhibition above about 50%
DUSP1 inh: MKP-1 phosphatase inhibitors, primary screen, biochemical, in vitro. recombinant MKP-1, OMFP hydrolysis fluorescence. 65,000 compounds, 0.15% hits. Dual specificity protein phosphatase 1 (Homo sapiens), P28562. inhibition, %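 (compounds tested at a single concentration somewhere between 10 and 100 µM)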;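 active = inhibition above about 50%, limit read from the data; inconclusive = inhibition over screen mean plus 3 SD, below that limit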;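 note: 0% = DMSO max control wells and 100% = wells with enzyme stopped by NaOH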
Target sequence (P28562 whole entry, looked up): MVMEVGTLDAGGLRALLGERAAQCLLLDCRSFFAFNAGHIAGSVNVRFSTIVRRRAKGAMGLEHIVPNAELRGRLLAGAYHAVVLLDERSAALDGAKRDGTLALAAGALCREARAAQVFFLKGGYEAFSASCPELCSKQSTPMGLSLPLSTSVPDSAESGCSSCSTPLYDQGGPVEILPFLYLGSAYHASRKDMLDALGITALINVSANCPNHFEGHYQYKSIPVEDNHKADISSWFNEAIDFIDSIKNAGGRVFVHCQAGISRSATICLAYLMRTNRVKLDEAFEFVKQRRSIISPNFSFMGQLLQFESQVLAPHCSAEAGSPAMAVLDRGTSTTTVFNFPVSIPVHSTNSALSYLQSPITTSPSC
M1 ag confirm: rat M1 muscarinic receptor agonists, confirmation, CHO-M1 cells, Fluo-4 calcium, duplicate retest. fluorescence change (max-min) at 10 µM. AID 1488, 2009. Fluo-4 calcium fluorescence, agonist mode; actives lie on both sides. 1,700 compounds, 19% hits. shares compounds with M1 ag;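 active = fluorescence change differs from the solvent-only DMSO control mean at a set confidence level in both duplicate runs; inconclusive = differs from solvent-only control mean in just one of two runs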;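 note: an EC20 dose of acetylcholine follows compound addition during the same imaging run; raw fluorescence intensity difference in instrument units with no normalization to controls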
M4 ag counter: agonist activity at rat M4 receptor, confirmation, counter-screen for M1 allosteric modulator project, cell-based, agonist mode; shares compounds with M1 ag; CHO M4/Gqi5 cells, Fluo-4 calcium fluorescence; actives lie on both sides; fluorescence change (max-min) at 10 µM; 1,700 compounds, 9% hits; AID 1741, 2009;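 active = fluorescence change differing from the plate's solvent-only control wells at 99.7% confidence in both duplicates, whether higher or lower; inconclusive = differs from solvent controls in only one of two duplicates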
* hit, by the source's call; ? = inconclusive; nt = no result shown.

SMILES	M1 antagonist	MMP-13 inhibitor	M1 ag	Hsp90 block	Cdc25B block	DUSP1 inh	M1 ag confirm	M4 ag counter
CCNc1cccc2c1C(=O)N(C)C2=O	-0.69	-6	179*	-5	5	-19	928*	935*
CSC(N)=NCCC[C@H](N)C(=O)O	nt	nt	nt	0	nt	nt	nt	nt
Oc1ccc(-c2nc3ccccn3c2NCc2ccc3c(c2)OCO3)cc1	-2.6	-74	4*	3	-11	-20	-4.7	-23
Cc1cc(C2=CC(C)(c3cc(C)oc3C)Nc3nc(C(F)(F)F)nn32)c(C)o1 (configuration not stated)	-0.095	-4	-1.3	0	14	31	nt	nt
CN1C=CC2=C(C#N)C(N)C(C#N)(C#N)C(c3ccccc3)C2C1 (configuration not stated)	-0.34	-46	34*	4	-8	7	187*	179*
CCN1C(=O)c2cccc3c(NC(=O)C4CCCCC4)ccc1c23	-0.47	2	-0.6	-5	12	32	nt	nt
COCCNC(=O)c1c(N)n(CCC2=CCCCC2)c2nc3ccccc3nc12	0.78	-137	6.2*	-9	23	26	5.8	-8.2
CCOC(=O)CN1CC23C=CC(O2)C(C(=O)Nc2ccc(F)c(C)c2)C3C1=O (configuration not stated)	-1.1	5	-0.0049	2	15	-3	nt	nt
Nc1nnc(Cc2ccc(Cl)c(Cl)c2)s1	0.17	-11	-0.4	1	-16	-3	nt	nt
COc1cc(NC(=O)c2cccc3c2C(=O)N(Cc2cccnc2)C3)cc(OC)c1OC	-0.94	2	3.2*	-4	-12	20	-18	-24
O=C(CSc1ncnc2c1nnn2-c1ccc(F)cc1)NCC1CCCO1 (configuration not stated)	-1.3	0	0.19	-3	-14	-4	nt	nt
O=C(O)c1ccc(CSCc2ccccc2F)o1	-1.1	1	6.8*	-2	10	3	-23	-32
Cc1ccccc1C(=O)N1CCN(c2ccc(NC(=O)c3ccco3)cc2Cl)CC1	-0.18	7	2.9*	-5	-8	12	?	-94
CCOC(=O)c1c(NC(=O)CSc2nnc(-c3ccccc3C)n2C)sc(C(C)=O)c1C	-5.2*	6	2.4*	-8	1	15	-9.6	?
Cc1sc2nc3ccc(N4CCCC4)nn3c(=O)c2c1C	-0.56	-17	6.6*	-4	-8	14	-8.3	-46
COC(=O)c1ccc(NC(=O)Nc2ccc(F)cc2)cc1	-3.4*	-10	15*	-2	-4	7	33	52
CC(=O)N1CCN(c2ccc(NC(=O)c3ccc(C(C)(C)C)cc3)cc2)CC1	-0.6	-3	2.5*	3	-2	8	-2.8	-24
COc1ccc[nH]c1=O	-1	-4	-0.078	-3	20	6	nt	nt
COc1ccc(OC)c(C(=O)CN2CCN(S(=O)(=O)c3ccc(Br)cc3)CC2)c1	0.41	-3	28*	-2	-21	6	-25	-21
Nc1nc(SCC(=O)C23CC4CC(CC(C4)C2)C3)n[nH]1	-0.52	2	2.1	2	-11	30	nt	nt
COc1cc2c(C(=O)NCc3ccc(C)o3)cn(CC(C)C)c(=O)c2cc1OC	0.23	-9	0.041	-5	-2	30	nt	nt
Cc1ccc(C)c(NC(=O)c2ccccn2)c1	0.59	0	0.091	0	-6	-1	nt	nt
CCOC(=O)c1c(C)[nH]c(C=Nc2ccccc2)c1O	-0.98	-1	-2.2*	-5	-3	4	-20	-33

High-throughput results (PubChem BioAssay)
